Inconclusive results are not listed. Values without a mark were called inactive. The source made the active and inactive calls. Calls come from the whole dose curve; as a rule, active = well fitted cell-killing curve with a large enough effect; inconclusive = small, poorly fitted or top-dose-only effect, or effect the other way; inactive = no such curve, though single readings can be large or run the other way.
The compounds below were run on CAOV3 (assay: Confirmatory qHTS for gynecologic anti-cancer compounds from libraries of approved drugs and bioactive compounds). Conditions: gynecologic cancer cell panel viability, ATPlite luminescence, 48 h; series mostly up to 57.6 µM.
Outline: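 Cells (1,000/well) were plated, left 16 h at 37 C/5% CO2, then given compound at 11 concentrations (1:3) from 57.5 uM to 0.977 nM for 48 h. ATPlite luminescence after 15 min at room temperature gave IC50 values.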
With `COc1ccc(-c2cc3nccn3c(Nc3ncccc3C(N)=O)n2)cc1OC` the Potency was “inactive”. `CCN1C[C@H](C)n2c(c(O)c3c(=O)n(Cc4ccc(F)c(Cl)c4)nc(C(=O)NC)c32)C1=O` was tested, and the Potency was “inactive”. In the case of `O=C1NC(=O)C(c2cnc3ccccn23)=C1c1cn2c3c(cccc13)CN(C(=O)N1CCOCC1)CC2`, the Potency is reported as “inactive”. `Cc1ccc(-n2[nH]c(C)c(N=Nc3cccc(-c4cccc(C(=O)O)c4)c3O)c2=O)cc1C` was tested, and the Potency was 27.3 µM (active). For `COc1cc(N2CCC(N3CCN(C)CC3)CC2)ccc1Nc1ncc(Cl)c(Nc2ccccc2S(=O)(=O)C(C)C)n1`, the Potency was 3.43 µM (active). For `CN(C)C/C=C/C(=O)Nc1cc2c(Nc3ccc(F)c(Cl)c3)ncnc2cc1OC1CCOC1` (centres undefined), the Potency was 10.9 µM (active). In the case of `O=c1cc(CN2CCOCC2)occ1OCCCCCSc1ccnc2cc(C(F)(F)F)ccc12`, the Potency is reported as “inactive”. With `Cc1cc(SCc2sc(-c3ccc(C(F)(F)F)cc3)nc2C)ccc1OCC(=O)O` the Potency was “inactive”. For `COc1ccc2c(c1OC)C(=O)O[C@@H]2[C@H]1c2c(cc3c(c2OC)OCO3)CCN1C`, the Potency was “inactive”. `COc1cc(Nc2c(C#N)cnc3cc(OCCCN4CCN(C)CC4)c(OC)cc23)c(Cl)cc1Cl` was tested, and the Potency was 27.3 µM (active). In the case of `CC[C@@]1(O)C(=O)OCc2c1cc1n(c2=O)Cc2c-1nc1ccccc1c2/C=N/OC(C)(C)C`, the Potency is reported as 0.0968 µM (active). Compound `CC[C@H](Nc1ncnc2nc[nH]c12)c1nc2cccc(F)c2c(=O)n1-c1ccccc1` has an activity change, negative = viability loss of -13.8% [at 10.7 µM]. In the case of `CNC(=O)c1ccccc1Nc1nc(Nc2ccc(N3CCOCC3)cc2OC)ncc1Cl`, the Potency is reported as 1.37 µM (active). In the case of `Cn1cc(-c2[nH]c3cc(NC(=O)[C@H](N)C4CCCCC4)cc4c3c2C=NNC4=O)cn1`, the Potency is reported as 3.85 µM (active). `CC(C)Oc1ccc2c(=O)c(-c3ccccc3)coc2c1` was tested, and the Potency was 15.3 µM (active). In the case of `Cc1cc(CN2CCN(c3c(Br)cnc4nc(-c5ccc(N6CCN(C)CC6)cc5)[nH]c34)CC2)no1`, the Potency is reported as 13.7 µM (active). `CC[C@@]1(O)C(=O)OCc2c1cc1n(c2=O)Cc2cc3c(CN(C)C)c(O)ccc3nc2-1` was tested, and the Potency was 0.544 µM (active). `CC(Oc1cc(-n2cnc3ccc(CN4CCN(C)CC4)cc32)sc1C(N)=O)c1ccccc1C(F)(F)F` (centres undefined) was tested, and the Potency was 27.3 µM (active). For `CCCCc1oc2ccccc2c1C(=O)c1cc(I)c(OCCN(CC)CC)c(I)c1`, the Potency was 79.4 µM (active). For `Cc1csc(NC(=O)c2sc3nc4c(c(C(F)(F)F)c3c2N)CCC4)n1`, the Potency was 1.72 µM (active). In the case of `CCS(=O)(=O)c1cccc(-c2cc(C(=O)NC3CCN(C)CC3)c(C)c3[nH]c4ncc(C)cc4c23)c1`, the Potency is reported as 0.672 µM (active). With `Cc1ccc(C(=O)N(CCCN)C(c2oc3cc(Cl)ccc3c(=O)c2Cc2ccccc2)C(C)C)cc1` (centres undefined) the Potency was 27.3 µM (active). For `COc1cc(Nc2ncc(F)c(Nc3ccc4c(n3)N(COP(=O)(O)O)C(=O)C(C)(C)O4)n2)cc(OC)c1OC`, the Potency was 3.43 µM (active). For `CCc1c2c(nc3ccc(OC(=O)N4CCC(N5CCCCC5)CC4)cc13)-c1cc3c(c(=O)n1C2)COC(=O)[C@]3(O)CC`, the Potency was 19.3 µM (active). `CCCC(Nc1nc(-c2ccc(NC(=O)NCC)c(OC)c2)ncc1C)c1cccnc1` (centres undefined) was tested, and the Potency was “inactive”. In the case of `COc1cc(N2CCC(N(C)C)CC2)ccc1Nc1ncc(Cl)c(Nc2ccccc2P(C)(C)=O)n1`, the Potency is reported as 10.9 µM (active). `Fc1cc(-c2cccc3ncc(-c4cnn(C5CCNCC5)c4)nc23)cc(F)c1CN1CCOCC1` was tested, and the Potency was 27.3 µM (active). With `Cn1cnc2c(F)c(Nc3ccc(Br)cc3Cl)c(C(=O)NOCCO)cc21` the Potency was “inactive”. With `Cc1nc(N)sc1-c1ccnc(Nc2ccc(N3CCOCC3)cc2)n1` the Potency was 3.43 µM (active). With `Cc1c(C)n(Cc2ccc(-c3ccccc3C(=O)O)cc2)c2ccc(C(=O)N[C@@H](C)c3ccc([N+](=O)[O-])cc3)cc12` the Potency was “inactive”. For `Nc1ccn([C@@H]2O[C@H](CO)[C@@H](O)C2(F)F)c(=O)n1`, the Potency was 0.217 µM (active). `CCC1C(=O)N(C)c2cnc(Nc3ccc(C(=O)NC4CCC(N5CCN(CC6CC6)CC5)CC4)cc3OC)nc2N1C(C)C` (centres undefined) was tested, and the Potency was 2.17 µM (active). For `Cn1cnc2c(F)c(Nc3ccc(Br)cc3F)c(C(=O)NOCCO)cc21`, the Potency was “inactive”. In the case of `O=C(c1ccc(F)c(F)c1Nc1ccc(I)cc1F)N1CC(O)([C@@H]2CCCCN2)C1`, the Potency is reported as 27.3 µM (active).

From PubChem BioAssay AID1345085 (National Center for Advancing Translational Sciences (NCATS), 2018)
% is set by controls: 0 for no effect and ±100 for the full control effect; potency is the fitted concentration of half-maximal effect.
Note: nearly all actives have a fitted effect of over 55% in size.
